The whole screen tested about 310,000 compounds, of which about 17,000 (5.5%) were called active. Entries that show only a call come without a potency. Not shown: some 11% with an inconclusive outcome. Calls come from the whole dose curve; as a rule, active = well fitted inhibition curve with a large enough effect; inconclusive = small, poorly fitted or top-dose-only effect, or effect the other way; inactive = no such curve, though single readings can be large or run the other way. The sample as a whole holds a higher share of actives than the screen did.
Potency is the fitted concentration of half-maximal effect.

Nuclear receptor ROR-gamma (Mus musculus), sequence (P51450 whole entry, looked up, the tested form may be a part): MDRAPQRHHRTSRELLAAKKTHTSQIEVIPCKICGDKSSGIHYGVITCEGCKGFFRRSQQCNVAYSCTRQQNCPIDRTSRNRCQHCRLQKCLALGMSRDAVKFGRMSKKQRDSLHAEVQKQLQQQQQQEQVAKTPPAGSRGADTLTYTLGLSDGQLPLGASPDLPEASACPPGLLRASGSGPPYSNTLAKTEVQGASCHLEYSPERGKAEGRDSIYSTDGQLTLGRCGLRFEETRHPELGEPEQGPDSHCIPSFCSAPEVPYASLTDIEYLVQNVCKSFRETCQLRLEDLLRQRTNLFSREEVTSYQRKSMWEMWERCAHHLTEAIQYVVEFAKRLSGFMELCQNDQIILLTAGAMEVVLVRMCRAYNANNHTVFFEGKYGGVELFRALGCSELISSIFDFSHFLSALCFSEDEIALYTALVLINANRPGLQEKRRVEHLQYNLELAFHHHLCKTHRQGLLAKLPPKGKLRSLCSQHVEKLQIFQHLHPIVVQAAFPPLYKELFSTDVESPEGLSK

This test deals with Nuclear receptor ROR-gamma (Mus musculus) (UniProt P51450). Description: qHTS for inhibitors of ROR gamma transcriptional activity. Note: nearly all actives have a fitted effect of over 60% in size. To be noted: Drosophila S2 Gal4-RORgamma UAS-luciferase reporter, 20 h; series mostly up to 53.6 µM. An excerpt:
NIH Molecular Libraries Probe Production Network [MLPCN] NIH Chemical Genomics Center [NCGC] MLPCN Grant: R03 DA026211-01 Assay Provider: Dan Littman, New York University Assay Overview: The retinoic acid-related orphan receptor (ROR) gamma is a transcription factor that has a central role in the differentiation of Th17 cells, a subset of T helper cells that secrete the inflammatory cytokines IL-17, IL-17F, and IL-22. Th17 cells have been implicated in graft versus host disease, autoimmune disease and asthma. ROR gamma is induced in naive T helper cells in the presence of TGF-beta combined with IL-6, IL-21, or IL-23, and thereafter directs the expression of the Th17 lineage cytokines. To study the mechanism of action of ROR gamma, an insect cell-based assay was screened. This Drosophila Schneider cell line was stably transfected with two vectors: a gene expressing a fusion of the Gal4 DNA binding domain and ROR gamma transactivation domain under the control of the metallothionine promoter and a Photinus luciferase reporter regulated by the Gal4 binding site enhancer, UAS. […] Small molecule inhibitors of ROR gamma activity are detected by a decrease in luciferase reporter activity.
Assay Protocol Summary: For screening, 600 cells in 4 uL/well were dispensed into white solid 1536-well plates (Grenier) using a solenoid-based dispenser. Following transfer of 23 nL compound or DMSO vehicle by a pin tool, the plates were incubated 1 hr at ambient temperature, and 1 uL/well copper sulfate (700 uM final concentration) was added. The plates were centrifuged 15 s at 1000 RPM and incubated 20 hr at ambient temperature. After addition of 1.5 uL Photinus luciferase detection reagent, the plates were incubated 10 min at ambient temperature and then read by an ViewLux (Perkin Elmer) to detect luminescence. Keywords: NIH Roadmap, MLPCN, MLI, MLSMR, qHTS, NCGC, qHTS, nuclear hormone receptor, retinoic acid-related orphan receptor, ROR gamma
Background: In qHTS, concentration-response curves come from the screen itself.
As to `Nc1cc(N)nc(SCc2ccc(Cl)cc2)n1`, the Potency result was “inactive”. Turning to `COC(=O)c1cc(NC(=O)c2ccco2)ccc1N1CCOCC1`, the Potency entry was “inactive”. The same measure for `Cc1ccc(C)c2[nH]c(=O)c(CN(Cc3cccnc3)C(=S)NCc3ccco3)cc12`: “inactive”. In the case of `CC(=O)c1cccc(NC(=O)COc2ccc(S(=O)(=O)N3CCOCC3)cc2)c1` it was “inactive”.

Turning to `O=C(COC(=O)c1ccccn1)Nc1cccc2ccccc12`, the Potency entry was “inactive”. In the case of `Cc1ccn(CCC(=O)N2c3ccccc3CC2C)n1` (stereo not drawn) it was “inactive”; in that of `Cc1c(CN2CCC(CO)(CCOc3ccccc3)CC2)[nH]c2ccc(Cl)cc12`, 11.2 µM (active). The same measure for `COc1ccc(CC(=O)NC(C)CCc2ccccc2)cc1` (stereo not drawn): “inactive”; for `O=C(O)COc1ccc(-c2nccc(-c3cccs3)n2)cc1`: 5.62 µM (active); for `CC(Sc1nnc(CNC(=O)c2ccccc2F)n1C)C(=O)Nc1nccs1` (stereo not drawn): “inactive”. In the case of `Cc1ccnc(NS(=O)(=O)c2ccc(NC(=O)c3oc4ccccc4c3C)cc2)n1` it was “inactive”; in that of `O=C(c1cccc(Cl)c1)N1CCN(Cc2ccccc2)CC1`, “inactive”.

Turning to `Cc1ccc(/C=N/NC(=S)Nc2cccc(S(=O)(=O)N(C)C)c2)o1`, the Potency is 1.26 µM (active). As to `COc1ccc(-n2ncc3c(SCC(=O)NNC(C)=O)ncnc32)cc1`, the Potency entry was “inactive”. Turning to `COc1ccc(/C=C/c2noc(-c3ccccc3OC(C)=O)n2)cc1`, the Potency is 11.2 µM (active). As to `Cc1[nH]n(-c2cccc(Cl)c2)c(=O)c1-c1ccc(Cl)cc1`, the Potency entry is “inactive”. As to `CCc1cccc(C)c1NC(=S)N(CCCN1CCN(C)CC1)Cc1cccs1`, the Potency entry was “inactive”.

On to `CCc1cccc(OC2OC(CO)C(O)C(O)C2NC(C)=O)c1` (stereo not drawn), for which the Potency result is “inactive”. The same measure for `CC(=O)Nc1ccc(S(=O)(=O)NC2Cc3ccccc3C2)cc1`: “inactive”.

Turning to `COc1c(C)cccc1C(=O)Nc1cc(Cl)ccc1N1CCOCC1`, the Potency entry is “inactive”. In the case of `Cc1cc(Nc2ccc(Cl)cc2)nc(N2CCOCC2)n1` it was “inactive”; in that of `Cc1ccc(NC(=O)CN(C)Cc2ccc(F)cc2)c([N+](=O)[O-])c1`, “inactive”.

As for `c1ccc(-c2cc(-c3nnc4sc(-c5ccccn5)nn34)[nH]n2)cc1`, the Potency result was “inactive”. The same measure for `CC(C)CC(=O)NC(=S)Nc1ccc(F)cc1F`: “inactive”. In the case of `O=C(N/N=C/c1ccccn1)C12CC3CC(CC(C3)C1)C2` it was 2.82 µM (active); in that of `COc1ccc(NC(=O)c2cc(-c3cc(OC)c(OC)c(OC)c3)nc3ccccc23)c(OC)c1`, “inactive”.

Turning to `Cc1cc(C)n(-c2ccc(NC(=O)C3CCCCN3C(=O)c3cccs3)cc2)n1` (stereo not drawn), the Potency entry is “inactive”. Regarding `Cc1nnsc1C(=O)N/N=C/c1cccc(C(F)(F)F)c1`, the Potency entry was “inactive”. In the case of `S=C(c1ccccc1)N1CCCC1` it was “inactive”.

As to `CCC(NC(=O)c1cc(COc2ccc(F)c(F)c2)on1)c1ccncc1` (stereo not drawn), the Potency result was “inactive”. In the case of `CCS(=O)(=O)NCCc1ccc(OC)c(OC)c1` it was 11.2 µM (active). In the case of `COc1cc(NC(=O)c2ccccc2)c(OC)cc1NC(=O)Cc1ccccc1` it was “inactive”; in that of `COc1cc(C(=O)NCc2ccncc2)cc(Br)c1OCc1ccccc1`, “inactive”.

As for `O=C(Nc1cccc(-c2cscn2)c1)C1CCN(Cc2ccsc2)CC1`, the Potency entry is “inactive”. In the case of `CCOC(=O)N1CCN(Cc2nc3cc(NC(=O)CC)ccc3n2CC)CC1` it was “inactive”; in that of `CSc1ccccc1NC(=O)Cc1ccc(Br)cc1`, “inactive”. Consider `Cc1cccc(C)c1NC(=O)CS(=O)CC(=O)N1CCN(c2ccccc2)CC1` (stereo not drawn), for which the Potency entry was “inactive”. In the case of `Cc1ccc(C2SCC(=O)N2c2ccccc2)cc1` (stereo not drawn) it was “inactive”; in that of `NS(=O)(=O)c1ccc(NC(=S)NC(=O)c2cccc(Br)c2)cc1`, 11.2 µM (active).

For the compound `COc1ccc(N(CC(=O)Nc2cc(OC)cc(OC)c2)S(=O)(=O)c2c(C)n[nH]c2C)cc1`, the Potency entry was “inactive”. The same measure for `CC(C)Cn1c(=O)c2ccccc2n2c(CCC(=O)NCc3ccccn3)nnc12`: “inactive”; for `Cc1cc(C)c2nc(N3CCC(C(=O)NCCN4CCOCC4)CC3)sc2c1`: “inactive”. In the case of `COc1ccc(NC(=O)C(C)N2c3cccc4cccc(c34)S2(=O)=O)c(OC)c1` (stereo not drawn) it was “inactive”.

With `C=CCC1=C/C(=C\c2c(N)n3nc(CC(=O)N4CCOCC4)sc3nc2=O)C=C(OC)C1=O`, the Potency entry was “inactive”.

Turning to `Cc1ccc(CN(Cc2cccnc2)C(=S)Nc2cc(Cl)ccc2C)cc1`, the Potency is 3.16 µM (active).

As for `COc1ccc(C2C3=C(CCCC3=O)N(CC(=O)O)C3=C2C(=O)CCC3)cc1`, the Potency result is “inactive”. Take `CCOc1nc(NCCN2CCOCC2)nc(Nc2ccc(C)cc2)n1`: the Potency result is “inactive”.

For `COC(=O)c1cccnc1NC(=S)NC(C)C`, the Potency was 1.78 µM (active). In the case of `Cc1nonc1NC(=O)c1ccccc1Br` it was “inactive”; in that of `COc1ccc(CS(=O)/C(Cl)=C(/Cl)C(=O)Nc2ccc(OC)nc2)cc1` (stereo not drawn), 1.12 µM (active); in that of `COc1cc(/C=C/C2=CC(C)(C)NC(=S)N2)cc(OC)c1OC`, 3.55 µM (active). In the case of `COc1cccc(NC(=O)N2CCC(NC(=O)C(Cc3cccc(C)c3)NC(C)=O)CC2)c1` (stereo not drawn) it was “inactive”; in that of `COc1cc([N+](=O)[O-])cc([N+](=O)[O-])c1NC(=O)N1CCOCC1`, “inactive”; in that of `COc1ccc(C(=O)Nc2nncs2)c(OC)c1`, “inactive”. The same measure for `COc1ccc(-c2cn3ccsc3n2)cc1`: “inactive”; for `Cc1cccc(CS(=O)(=O)c2ncc(Cl)c(C(=O)Nc3ccc(F)cc3)n2)c1`: 6.31 µM (active); for `CCCC1=Nc2cc(C(=O)NCCN3CCCC3)ccc2Sc2ccccc21`: “inactive”.

`Cn1c(=O)c(=O)n(C)c2cc(S(=O)(=O)CCC(=O)N3CCCCC3)ccc21`: the Potency entry is “inactive”. With `O=C(Nc1ccccc1)OCc1cc(-c2ccc(Cl)cc2)on1`, the Potency result was “inactive”.

`Cc1ccc(S(=O)(=O)NNC(=O)Nc2cccc3ccccc23)cc1`: the Potency entry was “inactive”. Regarding `CC1C(=O)N(Cc2ccccc2)c2ccccc2N1C(=O)c1ccccc1` (stereo not drawn), the Potency entry is “inactive”.

In the case of `CC1(C)Cc2ccccc2-c2nc(CN3CCOCC3)[nH]c(=O)c21`, the Potency entry was “inactive”. Turning to `CC(C)(C)C1CCC(C(=O)NCC(c2cccs2)N2CCOCC2)CC1` (stereo not drawn), the Potency result was “inactive”. The same measure for `CN1CCN(C(=O)c2cnn(-c3ccccc3)c2NC(=O)c2ccc([N+](=O)[O-])cc2)CC1`: “inactive”. In the case of `O=C(CCn1ccc([N+](=O)[O-])n1)Nc1nccs1` it was “inactive”. In the case of `Cc1ccc(OCc2n[nH]c(=S)n2-c2ccccc2)cc1` it was 0.708 µM (active); in that of `COc1cccc(CNC(=O)CCC2CCCN(C(=O)c3ccc(F)c(Cl)c3)C2)c1` (stereo not drawn), “inactive”; in that of `Cc1cccnc1NC(=O)Cn1c(=O)oc2ccccc21`, “inactive”.

(Values after PubChem BioAssay AID2551 (National Center for Advancing Translational Sciences (NCATS), 2010).)
